Calls of active or inactive are those of the source. Rule as the data show it, unless noted: active = inhibition above about 36%; inactive = the rest.
tested on: not listed separately; test: compounds suppressing VP16-driven luciferase signal – cell-based, luminescence, high throughput, counter-screen for LRH-1 inverse agonist project (AID 651615; in the data active = inhibition above about 33%); conditions: Gal4-VP16 luciferase reporter cells, at 3.6 µM, stronger effect = higher value

SMILES	inhibition
CC(=O)O[C@H]1C[C@@H]2OC3C=C(C)CCC3(C)[C@@]1(C)[C@@]21CO1 (stereo partly drawn)	96.8% (active)
COC1=C(C)C(=O)C2=C(C1=O)C(CO)N1C(C#N)C3CC4C(C1C2N1CCOC41)N3C (stereo not drawn)	95.3% (active)
COC1C(O)C(C)OC(OC2CCC3(C)C(CCC4C3C(O)CC3(C)C(C5=CC(=O)OC5)CCC43O)C2)C1O (stereo not drawn)	91.1% (active)
CC(=O)OC1C(O)C(C)OC(OC2C(OC(=O)C3CCC4C(C3)OC3(CC(OC(=O)/C=C/c5ccccc5)C(C)CO3)C43CO3)OC(C)C(O)C2OC(C)=O)C1O (stereo not drawn)	97.4% (active)
CC(=O)OC1CC(OC2C(O)CC(OC3C(O)CC(OC4CCC5(C)C(CCC6C5CCC5(C)C(C7=CC(=O)OC7)CCC65O)C4)OC3C)OC2C)OC(C)C1OC1OC(CO)C(O)C(O)C1O (stereo not drawn)	92.5% (active)

tested on: transactivating tegument protein VP16 (Human herpesvirus 1); test: compounds suppressing VP16-driven luciferase signal – cell-based, luminescence, single concentration, counter-screen for SRC2 inhibitor project (AID 652007); conditions: cell-based VP16 transactivation luciferase reporter, at 8.9 µM, stronger effect = higher value

SMILES	inhibition
CN(Cc1cccc(-c2cccnc2)c1)C(=O)Oc1ccc([N+](=O)[O-])cc1	2.36% (inactive)
Cc1ccccc1CN1Cc2cnnn2-c2ccccc2C1C#N (stereo not drawn)	39.8% (active)
CC(=O)O[C@H]1C[C@@H]2OC3C=C(C)CCC3(C)[C@@]1(C)[C@@]21CO1 (stereo partly drawn)	79.3% (active)
CCOP(=O)(OCC)c1cccc(OP(=O)(c2cccc([N+](=O)[O-])c2)c2cccc([N+](=O)[O-])c2)c1	-4.6% (inactive)
C=C1C(=O)O[C@H]2C[C@@H](C)[C@@H]3C=CC(=O)[C@@]3(C)C[C@H]12	69.4% (active)
Oc1ccc(-[n+]2c(-c3ccccc3)cc(-c3ccccc3)cc2-c2ccccc2)cc1	35.3% (inactive)
CCN1CCN(S(=O)(=O)c2ccc(Cl)c(C(=O)Nc3ccc(C(=O)N(CC)CC)cc3)c2)CC1	-10.1% (inactive)
Nc1cccc(SC2CC(=O)N(c3ccc(Cl)cc3C(=O)c3ccccc3)C2=O)c1 (stereo not drawn)	3.94% (inactive)
COC1=C(C)C(=O)C2=C(C1=O)C(CO)N1C(C#N)C3CC4C(C1C2N1CCOC41)N3C (stereo not drawn)	41.7% (active)
COc1ccc(S(=O)(=O)N2Cc3cnnn3-c3ccccc3C2C#N)cc1 (stereo not drawn)	1.55% (inactive)
CCn1ccnc1CN1CCCC(C(=O)c2cccc(C(F)(F)F)c2)C1 (stereo not drawn)	-3.5% (inactive)
COC1C(O)C(C)OC(OC2CCC3(C)C(CCC4C3C(O)CC3(C)C(C5=CC(=O)OC5)CCC43O)C2)C1O (stereo not drawn)	57.6% (active)
c1cncc(-c2ccc3n2Cc2cnnn2-c2ccccc2-3)c1	11% (inactive)
NC(=O)c1c(Br)n(C2OC(CO)C(O)C2O)c2ncnc(N)c12 (stereo not drawn)	15.6% (inactive)
COC(=O)C1=C(c2ccc(-c3ccccc3)c(F)c2)C[C@@H]2CC[C@H]1N2C(=O)NCc1ccc(F)cc1	-5.9% (inactive)
CC(=O)OC1C(O)C(C)OC(OC2C(OC(=O)C3CCC4C(C3)OC3(CC(OC(=O)/C=C/c5ccccc5)C(C)CO3)C43CO3)OC(C)C(O)C2OC(C)=O)C1O (stereo not drawn)	79.4% (active)
O=C1NC(=O)N(Cc2ccco2)C(=O)/C1=C/C=C/c1ccco1	8.52% (inactive)

SMILES	inhibition
Cc1nc2cc(-c3cccc(F)c3)nn2c(C)c1CCC(=O)N1CCC2(CC1)OCCO2	-18.5% (inactive)
COc1ccc2c3c1O[C@H]1C(=O)CC[C@H]4[C@@H](C2)N(C)CC[C@]314	-4.81% (inactive)
COc1cc(CC(C)N)c(OC)cc1I (stereo not drawn)	-16.9% (inactive)
Cc1ccc(N2C(=O)NC(=O)C(CCc3ccccn3)(Cc3ccc(F)cc3)C2=O)cc1 (stereo not drawn)	-10.7% (inactive)
COC(=O)C1=C(C(=O)OC)C2c3ccccc3C1c1ccccc12	12.3% (inactive)
C[C@@H]1C[C@@H]([C@H](O)CC2CC(=O)NC(=O)C2)C(=O)[C@@H](C)C1	48% (active)
CC(=O)OC1CC(OC2C(O)CC(OC3C(O)CC(OC4CCC5(C)C(CCC6C5CCC5(C)C(C7=CC(=O)OC7)CCC65O)C4)OC3C)OC2C)OC(C)C1OC1OC(CO)C(O)C(O)C1O (stereo not drawn)	67.4% (active)
O=C(c1ccc(Cl)cc1)C1CCCN(Cc2cccc3ncccc23)C1 (stereo not drawn)	14.6% (inactive)
CCOP(=O)(OCC)C1(O)C(=O)Nc2ccc(Br)cc21 (stereo not drawn)	-7% (inactive)
Cc1nc2cc(-c3ccc(Cl)cc3)nn2c(C)c1CCC(=O)N1CCC2(CC1)OCCO2	16.4% (inactive)
CCOC(=O)C1(CCc2ccccc2)CCN(Cc2cccc3cnccc23)CC1	10.4% (inactive)
O=[N+]([O-])c1ccc(N2CCCC(C(F)(F)F)C2)c2ccncc12 (stereo not drawn)	10.6% (inactive)
CC(=O)OC(C)(C)/C=C/C(=O)C(C)(O)C1[C@H](O)C[C@@]2(C)C3CC=C4C(CC[C@@H](O)C4(C)C)[C@]3(CO)C(=O)C[C@]12C (stereo partly drawn)	31.1% (inactive)
O=Cc1cn(Cc2ccc(F)cc2Cl)c2ccccc12	14.2% (inactive)
FC(F)(F)c1ccccc1N1CC1c1ccncc1 (stereo not drawn)	-14.4% (inactive)
CN1C(=O)C[N+]([O-])=C(c2ccccc2)c2cc(Cl)ccc21	13.7% (inactive)
